Test results from PubChem BioAssay (NCATS).
Inconclusive results are not listed. The source made the active and inactive calls. Calls follow the shape of the dose curve; as a rule, active = well fitted curve in the direction sought with a large enough effect; inconclusive = small, poorly fitted or top-dose-only effect, or another doubt; inactive = no such curve, though single readings can be large; an effect the other way counts as inactive or inconclusive. Where a SMILES comes first, the peptide text is derived from it.

Key:
NIH3T3 = assay: qHTS assay to identify novel small-molecules to repurpose for Merkel cell carcinoma treatment (AID 1296009); conditions: MCC and control cell lines, CellTiter-Glo viability, 72 h; at 44.8 µM (top of the series) unless noted; also: nearly all actives have a fitted effect of over 60% in size
Summary of the method: (§1)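 Luminescence from CellTiter-Glo, read 10 min after addition at room temperature, reported viability following a 72 hr, 37 degree celsius treatment with NPC or MIPE compounds in titration; values normalized to plate controls.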

C33A = assay: Primary qHTS to identify gynecologic anti-cancer compounds using libraries of approved drugs and bioactive compounds (AID 1345084); conditions: Gynecologic cancer cell panel viability, ATPlite luminescence, 48 h; series mostly up to 57.5 µM; also: nearly all actives have a fitted effect of over 55% in size
Summary of the method: (§2)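 ATP-based viability (ATPlite), 1,000 cells/well, 16 h pre-incubation, 48 h compound at 37 C, 5% CO2, 15 min RT before read.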

CAOV3 = assay: as above; conditions: Gynecologic cancer cell panel viability, ATPlite luminescence, 48 h; series mostly up to 57.5 µM
Summary of the method: as §2

CASKI = assay: as above; conditions: Gynecologic cancer cell panel viability, ATPlite luminescence, 48 h; series mostly up to 57.5 µM
Summary of the method: as §2

Es-2 = assay: as above; conditions: Gynecologic cancer cell panel viability, ATPlite luminescence, 48 h; series mostly up to 57.5 µM
Summary of the method: as §2

HeLa = assay: as above; conditions: Gynecologic cancer cell panel viability, ATPlite luminescence, 48 h; series mostly up to 57.5 µM
Summary of the method: as §2

Hek293T = assay: as above; conditions: Gynecologic cancer cell panel viability, ATPlite luminescence, 48 h, control line for the selectivity index; series mostly up to 57.5 µM
Summary of the method: as §2

JEG-3 = assay: as above; conditions: Gynecologic cancer cell panel viability, ATPlite luminescence, 48 h; series mostly up to 57.5 µM
Summary of the method: as §2

UISO = assay: qHTS assay to identify novel small-molecules to repurpose for Merkel cell carcinoma treatment (AID 1296009); conditions: MCC and control cell lines, CellTiter-Glo viability, 72 h; series mostly up to 46 µM; also: nearly all actives have a fitted effect of over 60% in size
Summary of the method: as §1

WaGa = assay: as above; conditions: MCC and control cell lines, CellTiter-Glo viability, 72 h; series mostly up to 46 µM
Summary of the method: as §1
% is scaled to controls: 0 for no effect and ±100 for the full control effect.

CCCn1cnc2c(NCc3ccccc3)nc(N[C@H](CC)CO)nc21
inactive: outcome (NIH3T3) | Potency (C33A) | Potency (CAOV3) | Potency (CASKI) | Potency (Es-2) | Potency (HeLa) | Potency (Hek293T) | Potency (JEG-3)

C[C@@H]1O[C@@H](O[C@H]2[C@H](OC(=O)[C@]34CCC(C)(C)C[C@H]3C3=CCC5[C@@]6(C)CC[C@H](O[C@@H]7O[C@H](CO[C@@H]8OC[C@H](O)[C@H](O)[C@H]8O)[C@@H](O)[C@H](O)[C@H]7O)C(C)(C)C6CC[C@@]5(C)[C@]3(C)C[C@H]4O)OC[C@@H](O)[C@@H]2O)[C@H](O)[C@H](O)[C@H]1O[C@@H]1OC[C@H](O)[C@H](O[C@@H]2OC[C@@H](O)[C@H](O)[C@H]2O)[C@H]1O (some centres not stated)
inactive: outcome (NIH3T3) inactive [at 9.27 µM] | activity change, negative = cytotoxicity (C33A) 2.46% [at 6.55 µM] | activity change, negative = cytotoxicity (CAOV3) -15.5% [at 6.55 µM] | activity change, negative = cytotoxicity (CASKI) -13.2% [at 6.55 µM] | activity change, negative = cytotoxicity (Es-2) -2.02% [at 6.55 µM] | activity change, negative = cytotoxicity (HeLa) 18.3% [at 6.55 µM] | activity change, negative = cytotoxicity (Hek293T) -6.63% [at 6.55 µM] | activity change, negative = cytotoxicity (JEG-3) -1.75% [at 6.55 µM]

C=C1CCC2C(C)(C)CC(=O)CC2(C)C1CCC(C)CCOC(C)=O (configuration not stated)
inactive: outcome (NIH3T3) | Potency (C33A) | Potency (CAOV3) | Potency (CASKI) | Potency (Es-2) | Potency (HeLa) | Potency (Hek293T) | Potency (JEG-3)

CC(CCC1(O)OC2CC3C4CCC5CC(O[C@@H]6O[C@H](CO)[C@@H](O)[C@H](O)[C@H]6O[C@@H]6OC[C@@H](O)[C@H](O)[C@H]6O)C(O)CC5(C)C4CCC3(C)C2C1C)CO[C@@H]1O[C@H](CO)[C@@H](O)[C@H](O)[C@H]1O (some centres not stated)
inactive: outcome (NIH3T3) inactive [at 9.27 µM] | activity change, negative = cytotoxicity (C33A) 4.8% [at 11.6 µM] | activity change, negative = cytotoxicity (CAOV3) 10.9% [at 11.6 µM] | activity change, negative = cytotoxicity (CASKI) 14.6% [at 11.6 µM] | activity change, negative = cytotoxicity (Es-2) -0.82% [at 11.6 µM] | activity change, negative = cytotoxicity (HeLa) -1.03% [at 11.6 µM] | activity change, negative = cytotoxicity (Hek293T) -3.21% [at 11.6 µM] | activity change, negative = cytotoxicity (JEG-3) 4.38% [at 11.6 µM]

O=C(/C=C/c1ccccc1)OCC1=CC[C@@H]2C(C(=O)O)=CO[C@@H](O[C@@H]3O[C@H](CO)[C@@H](O)[C@H](O)[C@H]3O)[C@H]12
inactive: outcome (NIH3T3) inactive [at 17.4 µM] | Potency (C33A) | Potency (CAOV3) | Potency (CASKI) | Potency (Es-2) | Potency (HeLa) | Potency (Hek293T) | Potency (JEG-3)

O=C(O)c1cc(O)c2cccc(O)c2c1O[C@@H]1O[C@H](CO)[C@@H](O)[C@H](O)[C@H]1O
inactive: outcome (NIH3T3) | Potency (C33A) | Potency (CAOV3) | Potency (CASKI) | Potency (Es-2) | Potency (HeLa) | Potency (Hek293T) | Potency (JEG-3)

COC12CC3C(C(C)C1=CC(=O)O2)C(O)C(OC(C)=O)C1C(C)(C)C(OC(C)=O)CCC31C (configuration not stated)
inactive: outcome (NIH3T3) inactive [at 17.4 µM] | Potency (C33A) | Potency (CAOV3) | Potency (CASKI) | Potency (Es-2) | Potency (HeLa) | Potency (Hek293T) | Potency (JEG-3)

CC(=O)OC(C)OC(=O)C(C)c1ccc(-c2ccccc2)c(F)c1 (configuration not stated)
inactive: outcome (NIH3T3) | outcome (UISO) | outcome (WaGa) | Potency (C33A) | Potency (CAOV3) | Potency (CASKI) | Potency (Es-2) | Potency (HeLa) | Potency (Hek293T) | Potency (JEG-3)

COC(=O)C12C(=O)C(C)=C(O)C1(C)C(C)=CC1C34CCC(OC3=O)C(C)(C)C4CCC12C (configuration not stated)
inactive: outcome (NIH3T3) inactive [at 17.4 µM] | Potency (C33A) | Potency (CAOV3) | Potency (CASKI) | Potency (Es-2) | Potency (HeLa) | Potency (Hek293T) | Potency (JEG-3)

CC(C)(C)NCc1cc(Nc2ccnc3cc(Cl)ccc23)c2c(c1O)CCCC2
inactive: outcome (NIH3T3) inactive [at 0.588 µM] | activity change, negative = cytotoxicity (C33A) 15.8% [at 0.462 µM] | activity change, negative = cytotoxicity (CAOV3) -2.51% [at 0.462 µM] | activity change, negative = cytotoxicity (CASKI) 10.8% [at 0.462 µM] | activity change, negative = cytotoxicity (Es-2) 6.55% [at 0.462 µM] | activity change, negative = cytotoxicity (HeLa) 9.09% [at 0.462 µM] | activity change, negative = cytotoxicity (Hek293T) -0.834% [at 0.462 µM] | activity change, negative = cytotoxicity (JEG-3) 2.67% [at 0.462 µM]

CN1C(=O)c2ccccc2-n2c(nc3ccccc3c2=O)[C@@]12O[C@H]2c1ccccc1
inactive: outcome (NIH3T3) | Potency (C33A) | Potency (CAOV3) | Potency (CASKI) | Potency (Es-2) | Potency (HeLa) | Potency (Hek293T) | Potency (JEG-3)

CCC(C)C(=O)O[C@@H]1[C@@H](O)[C@@H](O[C@H]2O[C@H](CO)[C@@H](O)[C@H](O)[C@H]2O)O[C@H](CO)[C@H]1O (some centres not stated)
inactive: outcome (NIH3T3) inactive [at 17.4 µM] | Potency (C33A) | Potency (CAOV3) | Potency (CASKI) | Potency (Es-2) | Potency (HeLa) | Potency (Hek293T) | Potency (JEG-3)

C=CC(C)(O)CC/C=C(/C)C(=O)OC1C(OC2OCC(OC3OC(CO)C(O)C(O)C3O)C(OC3OCC(O)C(OC4OC(C)C(O)C(O)C4O)C3O)C2O)COC(OC(=O)C23CCC(C)(C)CC2C2=CCC4C5(C)CCC(OC6OC(CO)C(OC7OC(CO)C(O)C(OC8OCC(O)C(O)C8O)C7O)C(O)C6O)C(C)(C)C5CCC4(C)C2(C)CC3O)C1O (configuration not stated)
inactive: outcome (NIH3T3) inactive [at 4.96 µM] | activity change, negative = cytotoxicity (C33A) 1.13% [at 6.55 µM] | activity change, negative = cytotoxicity (CAOV3) 6.96% [at 6.55 µM] | activity change, negative = cytotoxicity (CASKI) 8.91% [at 6.55 µM] | activity change, negative = cytotoxicity (Es-2) -0.338% [at 6.55 µM] | activity change, negative = cytotoxicity (HeLa) 1.37% [at 6.55 µM] | activity change, negative = cytotoxicity (Hek293T) -23.4% [at 6.55 µM] | activity change, negative = cytotoxicity (JEG-3) -0.642% [at 6.55 µM]

CC1NC(=O)CNC(=O)C(C(C)C)NC(=O)C2CCCN2C(=O)C(C(C)C)NC(=O)C(Cc2c[nH]c3ccccc23)NC1=O (configuration not stated) (cyclo(GAWVPV); configuration not given here)
inactive: outcome (NIH3T3) inactive [at 17.4 µM] | Potency (C33A) | Potency (CAOV3) | Potency (CASKI) | Potency (Es-2) | Potency (HeLa) | Potency (Hek293T) | Potency (JEG-3)

Cc1[nH]cnc1C1CCN(c2nc3cccc4c3n2CCC4=O)CC1
inactive: outcome (NIH3T3) | Potency (C33A) | Potency (CAOV3) | Potency (CASKI) | Potency (Es-2) | Potency (HeLa) | Potency (Hek293T) | Potency (JEG-3)
